Reference: the supplement of paper PMC8728848
The entries come from a sample that favours the strongest signals as a whole.

Experiments:
Assay in all cases: glycan array binding signal (z-score within array); higher = stronger binding
Conditions in all cases: glycan notation: IUPAC condensed, linker removed
[1] = target: Fuc(a1-2)Gal(b1-3)GalNAc(b1-3)Gal(a1-4)Gal(b1-4)Glc
Outline: (§1)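 The Consortium for Functional Glycomics database supplied 3228 glycan arrays, of which those lacking an available protein sequence were dropped. The binding signal, a within-array Z-score, was averaged across arrays of the same protein sequence and across linkers. Negative scores can be read as non-binding.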

[2] = target: Fuc(a1-2)Gal(b1-3)GlcNAc(b1-3)GalNAc
Outline: as §1

[3] = target: Fuc(a1-2)Gal(b1-3)[Fuc(a1-4)]GlcNAc(b1-2)Man(a1-3)[Fuc(a1-2)Gal(b1-3)[Fuc(a1-4)]GlcNAc(b1-2)Man(a1-6)]Man(b1-4)GlcNAc(b1-4)[Fuc(a1-6)]GlcNAc(b1-4)[Fuc(a1-6)]GlcNAc
Outline: as §1

[4] = target: Fuc(a1-2)Gal(b1-4)[Fuc(a1-3)]GlcNAc(b1-2)Man(a1-3)[Fuc(a1-2)Gal(b1-4)[Fuc(a1-3)]GlcNAc(b1-2)Man(a1-6)]Man(b1-4)GlcNAc(b1-4)[Fuc(a1-6)]GlcNAc
Outline: as §1

[5] = target: Fuc(a1-2)[Gal(a1-4)]Gal(b1-4)GlcNAc
Outline: as §1

[6] = target: Fuc(a1-3)[Gal3S(b1-4)]GlcNAc
Outline: as §1

Fuc(a1-4)GlcNAc = target: Fuc(a1-4)GlcNAc
Outline: as §1

[7] = target: Gal(a1-3)Gal(b1-4)[Fuc(a1-3)]GlcNAc
Outline: as §1

Gal(a1-4)GlcNAc = target: Gal(a1-4)GlcNAc
Outline: as §1

Gal(b1-3)Gal = target: Gal(b1-3)Gal
Outline: as §1

Gal(b1-3)GlcNAc(b1-2)Man = target: Gal(b1-3)GlcNAc(b1-2)Man
Outline: as §1

[8] = target: Gal(b1-3)GlcNAc(b1-3)Gal(b1-4)[Fuc(a1-3)]GlcNAc
Outline: as §1

[9] = target: Gal(b1-3)GlcNAc(b1-3)Gal(b1-4)[Fuc(a1-3)]GlcNAc(b1-6)[Gal(b1-3)GlcNAc(b1-3)]Gal(b1-4)Glc
Outline: as §1

Gal(b1-4)Glc = target: Gal(b1-4)Glc
Outline: as §1

[10] = target: Gal(b1-4)GlcNAc(b1-3)Gal(b1-4)GlcNAc(b1-3)GalNAc
Outline: as §1

[11] = target: Gal(b1-4)GlcNAc(b1-3)GalNAc
Outline: as §1

Gal3S(b1-4)GlcNAc = target: Gal3S(b1-4)GlcNAc
Outline: as §1

[12] = target: Gal3S(b1-4)[Fuc(a1-3)]GlcNAc
Outline: as §1

GalNAc(a1-3)Gal = target: GalNAc(a1-3)Gal
Outline: as §1

GalNAc(b1-3)GalNAc = target: GalNAc(b1-3)GalNAc
Outline: as §1

GalNAc(b1-3)GlcNAc = target: GalNAc(b1-3)GlcNAc
Outline: as §1

[13] = target: GalNAc3S(b1-4)[Fuc(a1-3)]GlcNAc
Outline: as §1

[14] = target: GlcNAc(a1-4)Gal(b1-3)GlcNAc
Outline: as §1

[15] = target: GlcNAc(b1-3)Gal(b1-3)GalNAc
Outline: as §1

GlcNAc(b1-3)Gal(b1-4)Glc = target: GlcNAc(b1-3)Gal(b1-4)Glc
Outline: as §1

[16] = target: GlcNAc(b1-3)Gal(b1-4)GlcNAc(b1-2)Man(a1-3)[GlcNAc(b1-3)Gal(b1-4)GlcNAc(b1-2)Man(a1-6)]Man(b1-4)GlcNAc(b1-4)[Fuc(a1-6)]GlcNAc
Outline: as §1

[17] = target: GlcNAc(b1-3)Gal(b1-4)GlcNAc(b1-3)Gal(b1-4)GlcNAc(b1-2)Man(a1-3)[GlcNAc(b1-3)Gal(b1-4)GlcNAc(b1-3)Gal(b1-4)GlcNAc(b1-2)Man(a1-6)]Man(b1-4)GlcNAc(b1-4)[Fuc(a1-6)]GlcNAc
Outline: as §1

[18] = target: GlcNAc(b1-3)Gal(b1-4)GlcNAc(b1-3)Gal(b1-4)GlcNAc(b1-2)[GlcNAc(b1-3)Gal(b1-4)GlcNAc(b1-3)Gal(b1-4)GlcNAc(b1-6)]Man(a1-6)[GlcNAc(b1-3)Gal(b1-4)GlcNAc(b1-3)Gal(b1-4)GlcNAc(b1-2)Man(a1-3)]Man(b1-4)GlcNAc(b1-4)[Fuc(a1-6)]GlcNAc
Outline: as §1

[19] = target: GlcNAc(b1-3)Gal(b1-4)GlcNAc(b1-3)Gal(b1-4)GlcNAc(b1-3)Gal(b1-4)GlcNAc(b1-2)Man(a1-3)[GlcNAc(b1-3)Gal(b1-4)GlcNAc(b1-3)Gal(b1-4)GlcNAc(b1-3)Gal(b1-4)GlcNAc(b1-2)Man(a1-6)]Man(b1-4)GlcNAc(b1-4)[Fuc(a1-6)]GlcNAc
Outline: as §1

[20] = target: GlcNAc(b1-3)Gal(b1-4)GlcNAc(b1-3)Gal(b1-4)GlcNAc(b1-3)Gal(b1-4)GlcNAc(b1-2)[GlcNAc(b1-3)Gal(b1-4)GlcNAc(b1-3)Gal(b1-4)GlcNAc(b1-3)Gal(b1-4)GlcNAc(b1-6)]Man(a1-6)[GlcNAc(b1-3)Gal(b1-4)GlcNAc(b1-3)Gal(b1-4)GlcNAc(b1-3)Gal(b1-4)GlcNAc(b1-2)Man(a1-3)]Man(b1-4)GlcNAc(b1-4)[Fuc(a1-6)]GlcNAc
Outline: as §1

GlcNAc(b1-3)GalNAc = target: GlcNAc(b1-3)GalNAc
Outline: as §1

[21] = target: GlcNAc(b1-4)[GlcNAc(b1-6)]GalNAc
Outline: as §1

GlcNAc(b1-6)GalNAc = target: GlcNAc(b1-6)GalNAc
Outline: as §1

[22] = target: Man(a1-2)Man(a1-3)[Man(a1-2)Man(a1-6)]Man(a1-6)[Man(a1-2)Man(a1-2)Man(a1-3)]Man
Outline: as §1

[23] = target: Man(a1-2)Man(a1-6)[Man(a1-3)]Man(a1-6)[Man(a1-2)Man(a1-2)Man(a1-3)]Man(b1-4)GlcNAc(b1-4)GlcNAc
Outline: as §1

[24] = target: Man(a1-3)[Man(a1-6)]Man(a1-6)[Man(a1-3)]Man(b1-4)GlcNAc(b1-4)GlcNAc
Outline: as §1

[25] = target: Man(a1-3)[Man(a1-6)]Man(b1-4)GlcNAc(b1-4)GlcNAc
Outline: as §1

[26] = target: Neu5Ac(a2-3)Gal(b1-3)GlcNAc
Outline: as §1

[27] = target: Neu5Ac(a2-3)Gal(b1-3)GlcNAc(b1-2)[Neu5Ac(a2-3)Gal(b1-3)GlcNAc(b1-4)]Man(a1-6)[Neu5Ac(a2-3)Gal(b1-3)GlcNAc(b1-2)Man(a1-3)]Man(b1-4)GlcNAc(b1-4)GlcNAc
Outline: as §1

[28] = target: Neu5Ac(a2-3)Gal(b1-4)GlcNAc(b1-2)Man
Outline: as §1

[29] = target: Neu5Ac(a2-3)Gal(b1-4)GlcNAc(b1-2)Man(a1-3)[Neu5Ac(a2-6)Gal(b1-4)GlcNAc(b1-2)Man(a1-6)]Man(b1-4)GlcNAc(b1-4)GlcNAc
Outline: as §1

[30] = target: Neu5Ac(a2-3)Gal(b1-4)GlcNAc(b1-3)Gal(b1-4)GlcNAc(b1-6)[Gal(b1-3)]GalNAc
Outline: as §1

[31] = target: Neu5Ac(a2-3)Gal(b1-4)GlcNAc(b1-6)[Neu5Ac(a2-3)Gal(b1-3)]GalNAc
Outline: as §1

[32] = target: Neu5Ac(a2-3)Gal6S(b1-4)[Fuc(a1-3)]GlcNAc
Outline: as §1

[33] = target: Neu5Ac(a2-6)Gal(b1-4)GlcNAc
Outline: as §1

[34] = target: Neu5Ac(a2-6)Gal(b1-4)GlcNAc(b1-2)Man(a1-3)[Man(a1-6)]Man(b1-4)GlcNAc(b1-4)GlcNAc
Outline: as §1

[35] = target: Neu5Ac(a2-6)Gal(b1-4)GlcNAc(b1-2)Man(a1-3)[Neu5Ac(a2-3)Gal(b1-4)GlcNAc(b1-2)Man(a1-6)]Man(b1-4)GlcNAc(b1-4)GlcNAc
Outline: as §1

[36] = target: Neu5Ac(a2-8)Neu5Ac(a2-3)Gal(b1-3)GalNAc(b1-4)[Neu5Ac(a2-8)Neu5Ac(a2-3)]Gal(b1-4)Glc
Outline: as §1

[37] = target: Neu5Gc(a2-3)Gal(b1-3)[Fuc(a1-4)]GlcNAc
Outline: as §1

[38] = target: Neu5Gc(a2-3)Gal(b1-4)GlcNAc
Outline: as §1

[39] = target: Neu5Gc(a2-3)Gal(b1-4)[Fuc(a1-3)]GlcNAc
Outline: as §1

B1: LysMD3 (Homo sapiens), Q7Z3D4 (protein)
chain: MAGRHQNRSFPLPGVQSSGQVHAFGNCSDSDILEEDAEVYELRSRGKEKVRRSTSRDRLDDIIVLTKDIQEGDTLNAIALQYCCTVADIKRVNNLISDQDFFALRSIKIPVKKFSSLTETLCPPKGRQTSRHSSVQYSSEQQEILPANDSLAYSDSAGSFLKEVDRDIEQIVKCTDNKRENLNEVVSALTAQQMRFEPDNKNTQRKDPYYGADWGIG
[1]
  glycan array binding signal (z-score): 0.086
[2]
  glycan array binding signal (z-score): 0.587
[3]
  glycan array binding signal (z-score): 0.341
[4]
  glycan array binding signal (z-score): 1.97
[5]
  glycan array binding signal (z-score): 2.84
[6]
  glycan array binding signal (z-score): -0.081
Fuc(a1-4)GlcNAc
  glycan array binding signal (z-score): 0.681
[7]
  glycan array binding signal (z-score): 0.873
Gal(a1-4)GlcNAc
  glycan array binding signal (z-score): 0.113
Gal(b1-3)Gal
  glycan array binding signal (z-score): 0.706
Gal(b1-3)GlcNAc(b1-2)Man
  glycan array binding signal (z-score): 1.23
[8]
  glycan array binding signal (z-score): 2.15
[9]
  glycan array binding signal (z-score): -0.547
Gal(b1-4)Glc
  glycan array binding signal (z-score): -0.555
[10]
  glycan array binding signal (z-score): -0.073
[11]
  glycan array binding signal (z-score): 0.375
Gal3S(b1-4)GlcNAc
  glycan array binding signal (z-score): -0.699
[12]
  glycan array binding signal (z-score): 0.294
GalNAc(a1-3)Gal
  glycan array binding signal (z-score): 0.335
GalNAc(b1-3)GalNAc
  glycan array binding signal (z-score): 1.67
GalNAc(b1-3)GlcNAc
  glycan array binding signal (z-score): 1.85
[13]
  glycan array binding signal (z-score): -0.424
[14]
  glycan array binding signal (z-score): 0.45
[15]
  glycan array binding signal (z-score): 1.5
GlcNAc(b1-3)Gal(b1-4)Glc
  glycan array binding signal (z-score): 0.983
[16]
  glycan array binding signal (z-score): 1.83
[17]
  glycan array binding signal (z-score): 1.8
[18]
  glycan array binding signal (z-score): 1.87
[19]
  glycan array binding signal (z-score): 1.68
[20]
  glycan array binding signal (z-score): 2.41
GlcNAc(b1-3)GalNAc
  glycan array binding signal (z-score): -0.639
[21]
  glycan array binding signal (z-score): 0.46
GlcNAc(b1-6)GalNAc
  glycan array binding signal (z-score): 0.427
[22]
  glycan array binding signal (z-score): 0.422
[23]
  glycan array binding signal (z-score): -0.445
[24]
  glycan array binding signal (z-score): -0.113
[25]
  glycan array binding signal (z-score): -0.343
[26]
  glycan array binding signal (z-score): -0.413
[27]
  glycan array binding signal (z-score): -0.094
[28]
  glycan array binding signal (z-score): -0.604
[29]
  glycan array binding signal (z-score): 0.582
[30]
  glycan array binding signal (z-score): -0.924
[31]
  glycan array binding signal (z-score): -0.226
[32]
  glycan array binding signal (z-score): -0.291
[33]
  glycan array binding signal (z-score): -0.353
[34]
  glycan array binding signal (z-score): -1.15
[35]
  glycan array binding signal (z-score): -0.438
[36]
  glycan array binding signal (z-score): 1.66
[37]
  glycan array binding signal (z-score): -0.44
[38]
  glycan array binding signal (z-score): -0.032
[39]
  glycan array binding signal (z-score): -0.174
